From PubChem BioAssay
Most compounds without a hit are left out; they make up all but 9.3% or so of the library.
Vaccinia mCherry: vaccinia inhibition (mCherry reporter); Vaccinia virus mCherry reporter infection, fluorescence; hit rate 0.63% among 310,000; Potency, µM (series often up to 36.5 µM), for inactives: at the highest dose activity change, negative = inhibition, hits mostly inhibitors; calls by dose curve; tested in A549 cells; note: potency is the fitted concentration of half-maximal effect; nearly all actives have a fitted effect of over 35% in size
Vaccinia Venus: vaccinia inhibition (Venus reporter) | Vaccinia virus Venus reporter expression, fluorescence | Potency, µM (highest dose often 36.5 µM), for inactives: at the top dose activity change, negative = inhibition, hits mostly inhibitors | hit rate 0.46% among 330,000 | AID 720580; calls by dose curve; tested in A549 cells; note: potency is the fitted concentration of half-maximal effect; nearly all actives have a fitted effect of over 30% in size
Sm TGR inh: blocks Schistosoma mansoni thioredoxin glutathione reductase; Q962Y6; purified TGR, DTNB reduction, TNB absorbance 405 nm; Potency, µM (series often up to 114 µM), for the others: at the highest dose activity change, negative = inhibition, hits mostly inhibitors; hit rate 3% among 360,000; note: potency is the fitted concentration of half-maximal effect; nearly all actives have a fitted effect of over 60% in size
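First, TGR (20 nM dispensed) and NADPH were mixed with compound. Second, a 15 min room-temperature incubation followed. Third, further NADPH and then DTNB were added to start the reaction. Finally, TNB absorbance was monitored kinetically.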
FMDV antiviral: foot and mouth disease virus antiviral activity | FMDV antiviral cell-based qHTS | Potency, µM (doses to about 57.9 µM), for inactives: at the highest dose activity change, negative = inhibition, hits mostly inhibitors | hit rate 1.2% among 410,000; calls by dose curve; tested in HEK293T cells; note: read-out not given here; potency is the fitted concentration of half-maximal effect; nearly all actives have a fitted effect of over 45% in size
HCMV inh: human cytomegalovirus inhibition | HFF cells, HCMV-luciferase reporter, 72 h; active compounds read low | activity change, negative = inhibition, % at 57.5 µM | hit rate 4.5% among 410,000; in the data active = activity change below about -60%; inconclusive = no clear call, values can overlap the other calls; inactive = above about -39%
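HFF cells seeded 16 h at 37C, treated with compounds, infected with luciferase-reporter HCMV at MOI 1 PFU/cell; luciferase read at 72 h post infection, normalized to buffer-only and Salinomycin controls.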
HCV inhibitor: blocks hepatitis C virus; Huh7.5.1 HCVcc-Cre infection, luciferase reporter, 44 h; hit rate 3.4% among 340,000; Potency, µM (highest dose often 41.8 µM), inactives show at the top dose activity change, negative = inhibition, actives largely listed as inhibitors; AID 651820; note: potency is the fitted concentration of half-maximal effect
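Cells (1,000/well) were plated 4 h before compound, then infected with HCVcc-Cre virus (~0.5 moi). After 44 h further culture, infection was read as luciferase luminescence following a 15 min substrate incubation at room temperature.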
* marks the source's active call; other numbers are inactive results; i = inactive; ? = inconclusive; · = no result shown; ! = a repeat was not active; [ ] = another dose, or the depositor's remark. Unless noted, calls come from the whole dose curve; as a rule, active = well fitted curve in the direction sought with a large enough effect; inconclusive = small, poorly fitted or top-dose-only effect, or another doubt; inactive = no such curve, though single readings can be large; an effect the other way counts as inactive or inconclusive. % is set by controls: 0 for no effect and ±100 for the full control effect.

SMILES | Vaccinia mCherry | Vaccinia Venus | Sm TGR inh | FMDV antiviral | HCMV inh | HCV inhibitor
CCOC(=O)C1=C(COC(=O)CCOc2ccc(C)cc2)NC(=O)NC1C (stereo not given) | ? | ? | ? | -22.2% | -69.5* | ?
Cc1ccc(NC(=O)CCC(=O)N/N=C/c2coc3ccccc3c2=O)cc1 | · | · | -1.3% | -23.5% | -26.8 | 14.8%
O=C(O)COc1ccccc1/C=C1\SC(=O)N(Cc2ccc(F)cc2)C1=O | -15.4% | -4.2% | · | -7.6% | -25.3 | 7.2%
Oc1ccc(/C=N/Nc2ncc(Br)cn2)c(O)c1 | 2.51µM* | ? | 1.8% | 10.1% | 124.3 | ?
Cc1ccc(OCCSc2nc3ccc(NC(=O)c4ccco4)cc3s2)cc1 | -0.2% | -13.9% | -3.0% | 2.0% | -24.2 | ·
CCCCn1nc(C(=O)N(C)CC(=O)Nc2cccc(F)c2)c2ccccc2c1=O | i | -11.8% | -4.8% | -17.1% | -19.2 | 8.0%
CS(=O)(=O)c1ccc(-n2nnc3ccccc32)c([N+](=O)[O-])c1 | -27.7% | -18.2% | -1.2% | -7.5% | -0.5 | -11.0%
CCN1CCN(Cc2ccc(NC(=O)c3cccc(-c4ccc5nc(NC(=O)C6CC6)sc5n4)c3)cc2C(F)(F)F)CC1 | · | · | · | · | -98.9* | ·
Fc1ccc(Nc2nc(SCc3cccc(Cl)c3)nc3ccccc23)cc1 | -17.1% | -21.2% | 3.3% | -26.5% | -94.8* | ·
CNC[C@H](CC1CCCCC1)NC[C@H](CO)NCC1(c2ccccc2)CC1 | -7.8% | -15.9% | 0.4% | -14.3% | ? | ?
CCCOc1ccc(N2C(=O)C3ON(c4ccccc4)C(CCC)C3C2=O)cc1 (stereo not given) | -12.2% | -12.1% | 22.4µM* | ? | ? | 12.6%
Cn1cc(/C=C/c2cc[n+](C)cc2)c2cc(F)ccc21 | -16.9% | -16.5% | 4.6% | ? | · | 0.562µM*
Cc1ccc(C2C(C(=O)c3cc4ccccc4o3)=C(O)C(=O)N2CCN2CCOCC2)o1 (stereo not given) | · | · | 22.4µM* | 27.5% | -27.6 | 13.9%
CCN(CC(=O)NCc1cccs1)C(=O)/C=C/c1cc(OC)ccc1OC | · | · | 3.1% | -19.4% | 0.0 | -8.2%
Cc1ccc(C(=O)Nc2ccc(-c3nc4ccccc4s3)c(O)c2)c(C)c1 | -14.3%[7.34 µM] | -7.6%[7.34 µM] | 31.3% | 13.1% | -62.8* | ·
Cc1cc2c(cc1S(=O)(=O)NCc1ccccc1)OCC(=O)N2 | -6.8% | -8.8% | -13.6% | 7.2% | -87.2*! | 0.9%
CNC1=C(N(C(C)=O)c2ccc(Br)cc2)C(=O)c2ccccc2C1=O | ? | 5.62µM* | -14.5% | 8.91µM* | -99.8* | ?
COc1ccc(Br)cc1CN1CCC(N2CCCC2)CC1 | · | · | 1.2% | -8.1% | -9.7 | ?
CCCCC1=NC2(CCCC2)C(=O)N1Cc1ccc(-c2ccccc2-c2nn[nH]n2)cc1 | -12.8% | -6.5% | 3.6% | 1.0% | · | ·
CS(=O)(=O)N1CCC(C(=O)Nc2ccc(Cl)cc2)CC1 | · | · | 6.6% | 7.4% | 23.2 | 9.0%
COc1ccc(N2CCN(S(=O)(=O)c3ccc(OC)c(C(=O)N4CCCCC4)c3)CC2)cc1 | 2.4% | -5.5% | -2.3% | -26.9% | -31.7 | 12.6µM*
CCCC(=O)N1CCN(c2ccc(NC(=O)c3ccc4c(c3)OCCO4)cc2)CC1 | -7.6% | -3.9% | -1.8% | ? | 40.1 | -17.2%
Cc1ccc(S(=O)(=O)c2nc(Nc3ccccc3)sc2Cl)cc1 | · | · | -20.3% | ? | -73.9* | 11.2µM*
Cc1ccc(-n2nc3c(=O)n(CC(=O)NCCc4ccccc4C)nc(C)c3c2C)cc1 | ? | ? | -0.7% | ? | -73.4* | 5.01µM*
COc1nc(NCCc2ccc(OC)c(OC)c2)nc(OC)n1 | · | -16.6% | 5.7% | -18.2% | -98.9* | -17.6%
SMILES | Vaccinia mCherry | Vaccinia Venus | Sm TGR inh | FMDV antiviral | HCMV inh | HCV inhibitor
Cc1ccc(NC(=S)N=Nc2c(O)n(C)c3ccc(S(=O)(=O)N4CCOCC4)cc23)cc1C | i | -18.1% | 1.0% | -21.8% | ? | 7.9%
CCC(C)(C)n1nnnc1C(c1cc2ccc(OC)cc2[nH]c1=O)N1CCc2ccccc21 (stereo not given) | · | · | 35.5µM* | -14.0% | 12.7 | 10.1%
CCCCCCc1cc2cc(C(=O)NCc3ccccc3)c(=N)oc2cc1O | · | · | 0.0% | -11.1% | -69.3* | -2.1%
CN(c1cccc(NC(=O)CN(c2ccc(C34CC5CC(CC(C5)C3)C4)cc2)S(C)(=O)=O)c1)S(C)(=O)=O | ? | ? | 8.0% | · | · | ?
COc1ccc(-c2ccc(S(=O)(=O)NCC3CCCO3)cc2)cc1 (stereo not given) | -13.8% | -12.6% | 0.7% | 19.8% | · | ?
Cc1ccc(C(=O)c2c(C)oc3c2C(=O)C(=O)c2ccccc2-3)cc1 | · | ? | ? | ? | · | 7.08µM*
Cc1cccc(-n2ncc3c2CCCC3NC(=O)Cn2cccn2)c1C (stereo not given) | -1.4% | -10.0% | -5.6% | 20.7% | 52.9 | ·
COc1ccc(Cc2nnc(N/N=C/c3ccc(Br)cc3)[nH]c2=O)cc1OC | -10.4%[7.34 µM] | -6.1%[7.34 µM] | 1.9% | 0.6% | -20.2 | -6.1%
CCOC(=O)C(C)N1C(=O)S/C(=C\c2ccc(-c3ccccc3C(=O)O)o2)C1=O (stereo not given) | · | · | ? | -6.4% | 18.4 | 18.2%
Cc1cccc(C)c1OCCCn1ccnc1 | · | · | 8.3% | 1.6% | -18.2 | 2.5%
COc1cccc2sc(Nc3nnc(-c4ccccc4Cl)o3)nc12 | ? | -28.8% | -6.1% | 11.1% | -60.2* | ?
Cc1ccc(N(C(=O)c2snc(C(N)=O)c2N)C(C(=O)NC2CCCC2)c2ccncc2)cc1 (stereo not given) | -4.3% | -10.4% | -6.0% | 0.9% | ? | -6.1%
Cn1c(=S)[nH]c2sc3c(c2c1=O)CCC(C(C)(C)C)C3 (stereo not given) | · | · | ? | · | -95.3* | ·
CC(=O)NCc1nc2ccccc2n1C(C)C | -20.1% | -12.4% | 9.1% | -21.9% | -3.2 | 19.3%
N#C/C(=C\c1ccccc1[N+](=O)[O-])C(=O)NC1CCCCC1 | -12.0% | 5.2% | -0.2% | 35.5µM* | 82.7 | -5.9%
CCOC(=O)CN1C(=O)N[C@@H](CCc2ccccc2)C(C(C)=O)=C1C | i | -4.2% | · | -25.3% | 16.4 | -1.3%
O=C(O)CN1C(=O)/C(=C\c2cc([N+](=O)[O-])ccc2OCc2ccccc2Cl)SC1=S | -0.6% | 4.5% | -33.1% | 6.1% | -18.2 | -5.7%
